Experimental findings from PubChem BioAssay (EPA / NIEHS) are described below.

The source made the active and inactive calls. How the source made its calls: active means hit-call score of the fitted dose curve at least 0.9, where 1 is the maximum; inactive means score below 0.9.

E-selectin (Homo sapiens), sequence (P16581 whole entry, looked up): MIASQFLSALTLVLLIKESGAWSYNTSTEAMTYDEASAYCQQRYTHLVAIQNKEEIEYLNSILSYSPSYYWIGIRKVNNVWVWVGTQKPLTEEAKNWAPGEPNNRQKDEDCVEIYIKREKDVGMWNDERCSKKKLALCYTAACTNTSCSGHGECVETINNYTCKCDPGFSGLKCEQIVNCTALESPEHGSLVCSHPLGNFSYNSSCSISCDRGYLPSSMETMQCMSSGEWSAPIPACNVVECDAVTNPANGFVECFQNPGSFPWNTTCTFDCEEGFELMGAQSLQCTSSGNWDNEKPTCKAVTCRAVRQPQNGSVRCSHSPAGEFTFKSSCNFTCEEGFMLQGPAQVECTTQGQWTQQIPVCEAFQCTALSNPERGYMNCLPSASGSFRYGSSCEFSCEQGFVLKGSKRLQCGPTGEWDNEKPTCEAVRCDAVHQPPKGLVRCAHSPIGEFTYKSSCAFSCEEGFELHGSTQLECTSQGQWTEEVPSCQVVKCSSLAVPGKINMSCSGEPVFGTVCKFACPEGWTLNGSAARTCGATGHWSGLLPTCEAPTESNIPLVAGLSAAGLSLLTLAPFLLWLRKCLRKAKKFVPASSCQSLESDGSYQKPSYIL

Read-out in the first assay: urokinase plasminogen activator (uPA), PLAU (gene 5328)
The experiment in a line: BSK_KF3CT_uPA: BioMAP Diversity Plus: KF3CT Assay for urokinase plasminogen activator (uPA) Biomarker Activity (AID 2283075). The settings on record: primary human keratinocytes with fibroblasts; actives raise or lower the signal. In short, it runs like this:
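Human keratinocyte plus foreskin fibroblast primary co-culture exposed to chemical for 24 h. uPA levels were quantified by ELISA, and activity was fitted bidirectionally against a DMSO negative-control baseline.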
Regarding `OCc1c[nH]c2ccccc12`, the result was inactive.
The same measure, in the same setting: the same measure for `c1ccc2cc3ccccc3cc2c1`: “inactive”; for `COc1cc(C(C)C)c2c(c1)S(=O)(=O)N(COc1cc(=O)n3cccc(OCCN4CCCCC4)c3n1)C2=O`: “inactive”.
As for `O=S(=O)(O)CCC(F)(F)C(F)(F)C(F)(F)C(F)(F)C(F)(F)C(F)(F)F`, the result was inactive.
With `Cc1nccn1-c1ccc(Sc2cccc(C3(C(N)=O)CCOCC3)c2)cc1`, the result was inactive.
The same measure, in the same setting: as for `CC(C)CC(C)O` (stereo unspecified), the entry is “inactive”; as for `NC(=O)NN=Cc1ccc([N+](=O)[O-])o1`, “inactive”.
In the case of `c1ccc(C(O[C@@H]2CCCN(CCc3ccc4c(c3)OCO4)C2)c2ccccc2)cc1`, the result was inactive.
With `CCCCOC(=O)c1ccccc1`, the outcome was inactive.
Still for that read-out and setting: as for `FC(F)(F)C(F)(F)C(F)(F)C(F)(F)C(F)(F)C(F)(F)I`, the entry is “inactive”; as for `NC(=O)N1c2ccccc2C=Cc2ccccc21`, “inactive”; as for `Cc1nc(-c2ccccn2)ncc1C(=O)Nn1cc(C)c2cc(F)ccc21`, “inactive”.
Regarding `O=C(O)[C@H](O)[C@@H](O)C(=O)O`, the outcome was inactive.
The same measure, in the same setting: the same measure for `Cc1cccc(O)c1C`: “inactive”; for `C[Si](C)(C)C(F)(F)C(F)(F)C(F)(F)F`: “inactive”.
The same measure, in the same setting: as for `CCOC(N)=O`, the entry is “inactive”.
In the case of `OC[C@H]1O[C@@H]2O[C@H]3[C@H](O)[C@@H](O)[C@@H](O[C@H]4[C@H](O)[C@@H](O)[C@@H](O[C@H]5[C@H](O)[C@@H](O)[C@@H](O[C@H]6[C@H](O)[C@@H](O)[C@@H](O[C@H]7[C@H](O)[C@@H](O)[C@@H](O[C@H]1[C@H](O)[C@H]2O)O[C@@H]7CO)O[C@@H]6CO)O[C@@H]5CO)O[C@@H]4CO)O[C@@H]3CO`, the outcome was inactive.
On the same count and under the same terms, as for `COc1cc2c(c(OC)c1OC)-c1ccc(OC)c(=O)cc1[C@@H](NC(C)=O)CC2`, the entry is “inactive”; as for `OCCC(F)(F)C(F)(F)C(F)(F)C(F)(F)F`, “inactive”.
Turning to `O=C(O)c1cccc(C(=O)O)c1`, the outcome was inactive.
The same measure, in the same setting: as for `CNC(C)=O`, the entry is “inactive”.
The same measure, in the same setting: the same measure for `CCCCCCCC1CCC(=O)O1` (stereo unspecified): “inactive”; for `O=C1CN(N=Cc2ccc([N+](=O)[O-])o2)C(=O)N1`: “inactive”; for `COS(C)(=O)=O`: “inactive”.
Still for that read-out and setting: as for `S=P(N1CC1)(N1CC1)N1CC1`, the entry is “inactive”.
Regarding `C[C@@H](Oc1ccc(CNC(=O)c2cccnc2Oc2ccc3c(c2)OCO3)c(F)c1)C(=O)O`, the result was inactive.
In the case of `O=c1[nH]cnc2c1ncn2[C@H]1CC[C@@H](CO)O1`, the result was inactive.

Read-out in a further assay: CD40, CD40 (gene 958)
The experiment in a line: BSK_LPS_CD40: BioMAP Diversity Plus: LPS Assay for CD40 Biomarker Activity (AID 2283076). Conditions: primary human HUVEC with PBMC; actives raise or lower the signal. An outline of the steps: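 CD40 signal, measured by ELISA, is fitted in both directions relative to DMSO vehicle. The system is an LPS-driven human vascular primary co-culture of endothelial cells and PBMC, sampled 24 h after compound addition.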
For the compound `OCc1c[nH]c2ccccc12`, the outcome was inactive.
Consider `c1ccc2cc3ccccc3cc2c1`, for which the result was inactive.
Usually AC50 stands for the concentration at which the activity in the assay is half-maximal. In the case of `COc1cc(C(C)C)c2c(c1)S(=O)(=O)N(COc1cc(=O)n3cccc(OCCN4CCCCC4)c3n1)C2=O`, the AC50 was 6.39 µM (active).
In the case of `O=S(=O)(O)CCC(F)(F)C(F)(F)C(F)(F)C(F)(F)C(F)(F)C(F)(F)F`, the result was inactive.
On the same count and under the same terms, as for `Cc1nccn1-c1ccc(Sc2cccc(C3(C(N)=O)CCOCC3)c2)cc1`, the entry is “inactive”; as for `CC(C)CC(C)O` (stereo unspecified), “inactive”; as for `NC(=O)NN=Cc1ccc([N+](=O)[O-])o1`, “inactive”.
Take `c1ccc(C(O[C@@H]2CCCN(CCc3ccc4c(c3)OCO4)C2)c2ccccc2)cc1`: the AC50 is 29.1 µM (active).
Turning to `CCCCOC(=O)c1ccccc1`, the result was inactive.
With `FC(F)(F)C(F)(F)C(F)(F)C(F)(F)C(F)(F)C(F)(F)I`, the result was inactive.
The same measure, in the same setting: the same measure for `NC(=O)N1c2ccccc2C=Cc2ccccc21`: “inactive”; for `Cc1nc(-c2ccccn2)ncc1C(=O)Nn1cc(C)c2cc(F)ccc21`: “inactive”; for `O=C(O)[C@H](O)[C@@H](O)C(=O)O`: “inactive”.
On the same count and under the same terms, as for `Cc1cccc(O)c1C`, the entry is “inactive”; as for `C[Si](C)(C)C(F)(F)C(F)(F)C(F)(F)F`, “inactive”; as for `CCOC(N)=O`, “inactive”.
Still for that read-out and setting: the same measure for `OC[C@H]1O[C@@H]2O[C@H]3[C@H](O)[C@@H](O)[C@@H](O[C@H]4[C@H](O)[C@@H](O)[C@@H](O[C@H]5[C@H](O)[C@@H](O)[C@@H](O[C@H]6[C@H](O)[C@@H](O)[C@@H](O[C@H]7[C@H](O)[C@@H](O)[C@@H](O[C@H]1[C@H](O)[C@H]2O)O[C@@H]7CO)O[C@@H]6CO)O[C@@H]5CO)O[C@@H]4CO)O[C@@H]3CO`: “inactive”.
With `COc1cc2c(c(OC)c1OC)-c1ccc(OC)c(=O)cc1[C@@H](NC(C)=O)CC2`, the AC50 is 0.148 µM (active).
On to `OCCC(F)(F)C(F)(F)C(F)(F)C(F)(F)F`, for which the outcome was inactive.
Take `O=C(O)c1cccc(C(=O)O)c1`: the outcome was inactive.
Still for that read-out and setting: the same measure for `CNC(C)=O`: “inactive”; for `CCCCCCCC1CCC(=O)O1` (stereo unspecified): “inactive”; for `O=C1CN(N=Cc2ccc([N+](=O)[O-])o2)C(=O)N1`: “inactive”.
As to `COS(C)(=O)=O`, the result was inactive.
Still for that read-out and setting: as for `S=P(N1CC1)(N1CC1)N1CC1`, the entry is “inactive”; as for `C[C@@H](Oc1ccc(CNC(=O)c2cccnc2Oc2ccc3c(c2)OCO3)c(F)c1)C(=O)O`, “inactive”; as for `O=c1[nH]cnc2c1ncn2[C@H]1CC[C@@H](CO)O1`, “inactive”.

Read-out in a further assay: E-selectin (Homo sapiens) (UniProt P16581)
The experiment in a line: BSK_LPS_Eselectin: BioMAP Diversity Plus: LPS Assay for Eselectin Biomarker Activity (AID 2283077). The settings on record: primary human HUVEC with PBMC; actives raise or lower the signal. An outline of the steps: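 Signal of E-selectin, detected by ELISA, served as the endpoint; cells were umbilical vein endothelium with PBMC, read 24 h after treatment. DMSO defined baseline, and both increases and decreases were fitted.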
For the compound `OCc1c[nH]c2ccccc12`, the outcome was inactive.
Turning to `c1ccc2cc3ccccc3cc2c1`, the result was inactive.
For `COc1cc(C(C)C)c2c(c1)S(=O)(=O)N(COc1cc(=O)n3cccc(OCCN4CCCCC4)c3n1)C2=O`, the AC50 was 8.03 µM (active).
For the compound `O=S(=O)(O)CCC(F)(F)C(F)(F)C(F)(F)C(F)(F)C(F)(F)C(F)(F)F`, the outcome was inactive.
The same measure, in the same setting: as for `Cc1nccn1-c1ccc(Sc2cccc(C3(C(N)=O)CCOCC3)c2)cc1`, the entry is “inactive”; as for `CC(C)CC(C)O` (stereo unspecified), “inactive”; as for `NC(=O)NN=Cc1ccc([N+](=O)[O-])o1`, “inactive”.
The same measure, in the same setting: as for `c1ccc(C(O[C@@H]2CCCN(CCc3ccc4c(c3)OCO4)C2)c2ccccc2)cc1`, the entry is “inactive”; as for `CCCCOC(=O)c1ccccc1`, “inactive”; as for `FC(F)(F)C(F)(F)C(F)(F)C(F)(F)C(F)(F)C(F)(F)I`, “inactive”.
`NC(=O)N1c2ccccc2C=Cc2ccccc21`: the result was inactive.
In the case of `Cc1nc(-c2ccccn2)ncc1C(=O)Nn1cc(C)c2cc(F)ccc21`, the outcome was inactive.
The same measure, in the same setting: as for `O=C(O)[C@H](O)[C@@H](O)C(=O)O`, the entry is “inactive”.
Same read-out and setting: as for `Cc1cccc(O)c1C`, the entry is “inactive”.
On the same count and under the same terms, as for `C[Si](C)(C)C(F)(F)C(F)(F)C(F)(F)F`, the entry is “inactive”.
For `CCOC(N)=O`, the result was inactive.
Still for that read-out and setting: as for `OC[C@H]1O[C@@H]2O[C@H]3[C@H](O)[C@@H](O)[C@@H](O[C@H]4[C@H](O)[C@@H](O)[C@@H](O[C@H]5[C@H](O)[C@@H](O)[C@@H](O[C@H]6[C@H](O)[C@@H](O)[C@@H](O[C@H]7[C@H](O)[C@@H](O)[C@@H](O[C@H]1[C@H](O)[C@H]2O)O[C@@H]7CO)O[C@@H]6CO)O[C@@H]5CO)O[C@@H]4CO)O[C@@H]3CO`, the entry is “inactive”.
For `COc1cc2c(c(OC)c1OC)-c1ccc(OC)c(=O)cc1[C@@H](NC(C)=O)CC2`, the outcome was inactive.
Same read-out and setting: as for `OCCC(F)(F)C(F)(F)C(F)(F)C(F)(F)F`, the entry is “inactive”.
Same read-out and setting: the same measure for `O=C(O)c1cccc(C(=O)O)c1`: “inactive”.
Take `CNC(C)=O`: the result was inactive.
With `CCCCCCCC1CCC(=O)O1` (stereo unspecified), the result was inactive.
Still for that read-out and setting: as for `O=C1CN(N=Cc2ccc([N+](=O)[O-])o2)C(=O)N1`, the entry is “inactive”; as for `COS(C)(=O)=O`, “inactive”.
On the same count and under the same terms, as for `S=P(N1CC1)(N1CC1)N1CC1`, the entry is “inactive”; as for `C[C@@H](Oc1ccc(CNC(=O)c2cccnc2Oc2ccc3c(c2)OCO3)c(F)c1)C(=O)O`, “inactive”.
As for `O=c1[nH]cnc2c1ncn2[C@H]1CC[C@@H](CO)O1`, the outcome was inactive.
